Data published in PubChem BioAssay.
Activity calls are given as the source filed them.

Assays:
[1] = tested on: Plasmodium falciparum Sir2 (PF13_0152, Sir2A); test: Plasmodium falciparum Sir2A binding compounds – biochemical, small-molecule microarray, 635 nm fluorescence, primary screen (AID 1098); conditions: fluorescence 635 nm, higher = more signal;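 further: score merges spot fluorescence intensity with its signal-to-noise ratio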
[2] = probe aDKK1 binding to arrayed compounds – biochemical, biotinylated probe, 635/667 nm fluorescence, primary screen (AID 1099); conditions: small-molecule microarray, higher = more signal;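 further: score merges 667nm spot fluorescence with signal to noise across triplicate slides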
[3] = probe aCHRDL2 binding to arrayed compounds – biochemical, biotinylated probe, 635/667 nm fluorescence, primary screen (AID 1100); conditions: small-molecule microarray, higher = more signal
[4] = change in splice reporter luminescence, either direction, cell-based, HEK293, spliceosome inhibition project, primary screen (AID 1101); conditions: HEK293 splicing luciferase reporter, 24 h, higher = more signal, called active from +8 up or from −8 down;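 further: HEK293 cells carrying a splicing-competent luciferase reporter gene; test concentration not given here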
[5] = target: Fibroblast growth factor 10 (Homo sapiens) (UniProt O15520); test: compounds binding fibroblast growth factor 10 – biochemical, small-molecule microarray, 635 nm fluorescence, primary screen (AID 1102); conditions: FGF10 binding, fluorescence 635 nm, higher = more signal
[6] = tested on: glycogen synthase kinase-3 (GSK3A per assay name; protocol says GSK3B); test: compounds binding glycogen synthase kinase-3 – biochemical, small-molecule microarray, 635 nm fluorescence, GSK3A, primary screen (AID 1103); conditions: fluorescence 635 nm, higher = more signal; further: the record names both GSK3A and GSK3B
[7] = target: Epidermal growth factor receptor (Homo sapiens) (UniProt P00533); test: compounds binding epidermal growth factor receptor – biochemical, small-molecule microarray, 635 nm fluorescence, primary screen (AID 1104); conditions: EGFR binding, higher = more signal;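 further: score merges 667 nm emission intensity with spot signal to noise over triplicate slides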
[8] = target: Follistatin-related protein 3 (Homo sapiens) (UniProt O95633); test: compounds binding follistatin-related protein 3 – biochemical, small-molecule microarray, 635 nm fluorescence, primary screen (AID 1105); conditions: FSTL3 binding, higher = more signal;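 further: score merges emission near 667 nm and signal to noise per printed spot across three slides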
[9] = target: Dickkopf-related protein 1 (Homo sapiens) (UniProt O94907); test: small molecules binding DKK1 protein – biochemical, small-molecule microarray, 635 nm fluorescence scan, primary screen (AID 1106); conditions: higher = more signal;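 further: score merges emission near 667 nm with signal to noise over three replicate slides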
[10] = tested on: Inhibin beta A chain (activin A); test: small molecules binding activin A – biochemical, small-molecule microarray, 635 nm fluorescence scan, primary screen (AID 1107); conditions: INHBA, higher = more signal;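 further: mouse activin A protein probed at 4.33 µg/mL on printed slides; score merges bound-protein fluorescence near 667 nm with spot signal-to-noise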
[11] = tested on: Human papillomavirus type 1a protein E7 (residues 44-93); test: small molecules binding HPV E7 44-93 – biochemical, small-molecule microarray, residues 44-93, 635 nm fluorescence, primary screen (AID 1108); conditions: fluorescence 635 nm, higher = more signal;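 further: E7 fragment applied at 1 µg/mL in TBST for 1 h at 4 C; score combines spot fluorescence with its signal to noise ratio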
[12] = hepatitis C replication reporter changes, two-sided – Huh7 cells, luciferase reporter, HCV replication inhibitor project, primary screen (AID 1109); conditions: Huh7 HCV replicon luciferase reporter, 48 h; higher = more signal;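 further: huh7 hepatoma cells harbouring a luciferase neomycin HCV replicon reporter; luciferase luminescence as measure of HCV replicon replication; test concentration not given here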
[13] = target: Left-right determination factor 2 (Homo sapiens) (UniProt O00292); test: small molecules binding LEFTY2 protein – biochemical, small-molecule microarray, 635 nm fluorescence scan, primary screen (AID 1110); conditions: higher = more signal
[14] = target: Calmodulin-1 (Homo sapiens) (UniProt P0DP23); test: small molecules binding calmodulin-1 with EGTA – biochemical, small-molecule microarray, Cy5-labelled CALM1, profiling panel (AID 1111); conditions: Cy5-CALM1 binding fluorescence, higher = more signal;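 further: labelled calmodulin applied in Tris saline Tween buffer holding calcium plus EGTA and DTT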
[15] = target: Calmodulin-1 (Homo sapiens) (UniProt P0DP23); test: small molecules binding Ca-loaded calmodulin-1 – biochemical, small-molecule microarray, Cy5-labelled CALM1, plus calcium, artefact control for SMM control-protein annotation, profiling panel (AID 1112); conditions: Cy5-CALM1 binding fluorescence, higher = more signal;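 further: score merges spot fluorescence with signal to noise from triplicate slides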
[16] = probe aWnt5a binding to arrayed compounds – biochemical, biotinylated probe, 635/667 nm fluorescence, primary screen (AID 1113); conditions: small-molecule microarray, higher = more signal;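 further: score merges 667 nm fluorescence intensity with signal-to-noise per printed feature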
[17] = probe aShh binding to arrayed compounds – biochemical, biotinylated probe, 635/667 nm fluorescence, primary screen (AID 1114); conditions: small-molecule microarray, higher = more signal;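 further: probe is biotin-labelled aShh protein from a stem cell growth factor screen; measures binding of labelled protein to compounds printed on the slide; score merges feature fluorescence at 667 nm with signal-to-noise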
[18] = probe aNog binding to arrayed compounds – biochemical, biotinylated probe, 635/667 nm fluorescence, primary screen (AID 1115); conditions: small-molecule microarray, higher = more signal;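 further: probe is biotinylated aNog protein used at 0.15 µg/mL for 1 h at 4 C; z-score combines 667 nm fluorescence of each spot with its signal to noise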
[19] = target: Torsin-1A-interacting protein 1 (Homo sapiens) (UniProt Q5JTV8); test: compound microarray binding of lysate hLAP1 – cell lysate, small-molecule microarray, COS7 lysate, 635/667 nm fluorescence, primary screen (AID 1116); conditions: 635 nm fluorescence, higher = more signal
[20] = target: Alpha-bungarotoxin (Bungarus multicinctus) (UniProt P60615); test: compounds binding labelled alpha-BTX control protein – biochemical, small-molecule microarray, Alexa647 label, 635/667 nm fluorescence, artefact control for SMM control protein annotation, profiling panel (AID 1117); conditions: alpha-BTX-A647 binding fluorescence, higher = more signal
Alpha-bungarotoxin (Bungarus multicinctus), sequence (P60615 whole entry, looked up): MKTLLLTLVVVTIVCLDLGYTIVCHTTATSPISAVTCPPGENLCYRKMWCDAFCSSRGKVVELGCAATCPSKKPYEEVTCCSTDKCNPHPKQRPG

Epidermal growth factor receptor (Homo sapiens), sequence (P00533 whole entry, looked up): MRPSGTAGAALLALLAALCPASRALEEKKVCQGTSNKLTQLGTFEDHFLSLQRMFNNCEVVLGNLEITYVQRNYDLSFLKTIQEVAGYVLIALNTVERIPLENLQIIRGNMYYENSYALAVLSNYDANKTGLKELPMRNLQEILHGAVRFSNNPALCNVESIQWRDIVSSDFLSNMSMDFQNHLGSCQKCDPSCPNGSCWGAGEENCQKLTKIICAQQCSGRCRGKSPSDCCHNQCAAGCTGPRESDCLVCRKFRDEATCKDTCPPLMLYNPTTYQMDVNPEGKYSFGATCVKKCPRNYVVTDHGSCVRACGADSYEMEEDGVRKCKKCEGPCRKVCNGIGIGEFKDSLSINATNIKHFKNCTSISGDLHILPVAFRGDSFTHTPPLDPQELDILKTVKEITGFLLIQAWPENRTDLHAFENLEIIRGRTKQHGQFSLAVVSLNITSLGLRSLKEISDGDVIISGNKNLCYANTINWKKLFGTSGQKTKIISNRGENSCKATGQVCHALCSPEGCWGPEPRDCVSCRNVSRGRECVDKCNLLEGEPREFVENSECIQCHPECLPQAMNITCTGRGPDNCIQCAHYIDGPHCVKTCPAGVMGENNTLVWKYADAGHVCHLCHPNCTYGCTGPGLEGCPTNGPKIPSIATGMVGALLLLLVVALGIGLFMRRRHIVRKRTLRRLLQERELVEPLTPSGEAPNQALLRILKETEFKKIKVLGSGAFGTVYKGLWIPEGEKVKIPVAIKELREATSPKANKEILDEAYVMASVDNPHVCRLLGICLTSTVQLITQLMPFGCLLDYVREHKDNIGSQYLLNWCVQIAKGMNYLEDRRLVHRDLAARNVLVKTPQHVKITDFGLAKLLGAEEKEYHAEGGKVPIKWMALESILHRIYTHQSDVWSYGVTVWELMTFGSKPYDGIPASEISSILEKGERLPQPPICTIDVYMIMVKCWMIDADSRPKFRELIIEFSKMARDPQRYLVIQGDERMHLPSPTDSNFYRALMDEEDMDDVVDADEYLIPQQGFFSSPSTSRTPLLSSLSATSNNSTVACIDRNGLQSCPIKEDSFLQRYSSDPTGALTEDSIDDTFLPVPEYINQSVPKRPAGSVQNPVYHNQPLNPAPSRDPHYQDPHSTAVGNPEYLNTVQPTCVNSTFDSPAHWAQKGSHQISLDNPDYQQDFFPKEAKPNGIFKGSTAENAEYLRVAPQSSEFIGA
Follistatin-related protein 3 (Homo sapiens), sequence (O95633 whole entry, looked up): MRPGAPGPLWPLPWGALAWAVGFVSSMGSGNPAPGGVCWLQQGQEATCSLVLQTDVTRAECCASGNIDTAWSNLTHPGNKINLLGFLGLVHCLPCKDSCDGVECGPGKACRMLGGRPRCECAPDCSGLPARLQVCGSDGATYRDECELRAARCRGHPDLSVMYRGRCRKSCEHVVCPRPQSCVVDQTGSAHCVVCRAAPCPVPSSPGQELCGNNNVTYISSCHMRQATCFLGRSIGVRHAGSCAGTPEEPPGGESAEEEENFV
Left-right determination factor 2 (Homo sapiens), sequence (O00292 whole entry, looked up): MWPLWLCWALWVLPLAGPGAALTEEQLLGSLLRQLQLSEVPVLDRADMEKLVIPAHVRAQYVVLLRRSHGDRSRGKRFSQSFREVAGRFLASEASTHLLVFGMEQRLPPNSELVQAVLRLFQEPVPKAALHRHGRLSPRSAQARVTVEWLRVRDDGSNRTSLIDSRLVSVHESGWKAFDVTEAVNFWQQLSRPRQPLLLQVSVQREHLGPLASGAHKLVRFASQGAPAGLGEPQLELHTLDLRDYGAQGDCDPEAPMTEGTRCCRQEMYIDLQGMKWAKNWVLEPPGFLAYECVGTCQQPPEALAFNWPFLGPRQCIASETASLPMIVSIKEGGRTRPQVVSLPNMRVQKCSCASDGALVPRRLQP
Fibroblast growth factor 10 (Homo sapiens), sequence (O15520 whole entry, looked up): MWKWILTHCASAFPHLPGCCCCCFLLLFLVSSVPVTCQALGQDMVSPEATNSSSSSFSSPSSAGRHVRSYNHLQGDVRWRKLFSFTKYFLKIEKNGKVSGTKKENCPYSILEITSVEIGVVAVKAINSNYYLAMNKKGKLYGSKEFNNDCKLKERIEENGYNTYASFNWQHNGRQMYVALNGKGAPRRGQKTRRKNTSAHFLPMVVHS
Torsin-1A-interacting protein 1 (Homo sapiens), sequence (Q5JTV8 whole entry, looked up): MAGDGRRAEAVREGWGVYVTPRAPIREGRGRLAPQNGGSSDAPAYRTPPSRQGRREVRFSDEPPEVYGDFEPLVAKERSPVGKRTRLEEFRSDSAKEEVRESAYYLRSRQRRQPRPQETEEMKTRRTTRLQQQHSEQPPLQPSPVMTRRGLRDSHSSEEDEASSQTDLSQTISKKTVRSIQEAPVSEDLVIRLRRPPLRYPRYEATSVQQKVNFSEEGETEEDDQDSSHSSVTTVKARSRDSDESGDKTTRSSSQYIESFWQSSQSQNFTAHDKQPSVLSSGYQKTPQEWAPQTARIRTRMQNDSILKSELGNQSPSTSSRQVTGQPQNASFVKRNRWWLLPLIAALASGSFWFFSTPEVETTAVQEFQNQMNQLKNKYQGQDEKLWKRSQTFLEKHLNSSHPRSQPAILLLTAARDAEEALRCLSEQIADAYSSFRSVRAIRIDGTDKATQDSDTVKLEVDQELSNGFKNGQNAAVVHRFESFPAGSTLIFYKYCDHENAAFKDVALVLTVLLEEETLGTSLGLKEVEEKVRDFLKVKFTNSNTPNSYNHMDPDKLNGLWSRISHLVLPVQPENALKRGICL
Dickkopf-related protein 1 (Homo sapiens), sequence (O94907 whole entry, looked up): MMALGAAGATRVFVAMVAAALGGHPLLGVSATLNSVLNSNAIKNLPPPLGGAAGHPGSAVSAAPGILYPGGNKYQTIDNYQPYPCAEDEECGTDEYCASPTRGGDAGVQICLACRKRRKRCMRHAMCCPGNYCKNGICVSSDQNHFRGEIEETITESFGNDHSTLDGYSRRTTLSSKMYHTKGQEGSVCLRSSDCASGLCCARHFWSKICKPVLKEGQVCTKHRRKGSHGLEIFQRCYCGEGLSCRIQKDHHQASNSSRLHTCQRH

COCCNC(=O)OCC1CCCC2(CC(OC(=O)NCc3ccc4c(c3)OCO4)CC(CCC(=O)N[C@@H](C)C(=O)OC)O2)O1 (stereo not given in full)
composite z-score [1]: 0.742
composite z-score [2]: -0.205
composite z-score [3]: -0.634
z-score [4]: 0.442 (inactive)
composite z-score [5]: 0.696
composite z-score [6]: 0.953
composite z-score [7]: 0.696
composite z-score [8]: 1.31
composite z-score [9]: 0.518
composite z-score [10]: 0.0253
composite z-score [11]: 0.953
z-score [12]: -1.26
composite z-score [13]: 0.65
composite z-score [14]: 0.332
composite z-score [15]: -0.431
composite z-score [16]: -0.0819
composite z-score [17]: -0.0553
composite z-score [18]: -0.0645
composite z-score [19]: 0.376
composite z-score [20]: 0.804

CO[C@H]1COC(=O)CC=C[C@H](C)[C@@H](OC)COC(=O)[C@@H](C)NC(=O)CC=C[C@@H]1C
composite z-score [1]: 1.23
composite z-score [2]: -0.377
composite z-score [3]: -1.17
z-score [4]: -0.653 (inactive)
composite z-score [5]: 0.447
composite z-score [6]: 0.597
composite z-score [7]: 1.27
composite z-score [8]: 1.44
composite z-score [9]: 1.49
composite z-score [10]: 1.52
composite z-score [11]: -2.13
z-score [12]: -1.42
composite z-score [13]: 0.962
composite z-score [14]: -0.857
composite z-score [15]: -1.55
composite z-score [16]: -0.119
composite z-score [17]: -0.367
composite z-score [18]: -0.274
composite z-score [19]: 0.12
composite z-score [20]: -0.352

C[C@@H](c1ccccc1)N1C(=O)[C@H]2[C@H]3[C@H](O)[C@H](O)CC(=NO[C@@H]4O[C@H](CO)[C@@H](O)[C@H](O)[C@H]4O)[C@@H]3CC[C@H]2C1=O
composite z-score [1]: 0.256
composite z-score [2]: -0.193
composite z-score [3]: -0.62
z-score [4]: 0.119 (inactive)
composite z-score [5]: 0.305
composite z-score [6]: 0.495
composite z-score [7]: 0.586
composite z-score [8]: 0.579
composite z-score [9]: 0.393
composite z-score [10]: 0.0868
composite z-score [11]: 0.292
z-score [12]: -0.278
composite z-score [13]: 0.576
composite z-score [14]: -0.238
composite z-score [15]: -0.686
composite z-score [16]: -0.0403
composite z-score [17]: -0.19
composite z-score [18]: 0.0924
composite z-score [19]: 0.526
composite z-score [20]: 0.199

O=C1OCCC=C1C(O)CCc1ccccc1 (stereo not given)
composite z-score [1]: 0.11
composite z-score [2]: -0.344
composite z-score [3]: -0.293
z-score [4]: -0.278 (inactive)
composite z-score [5]: 0.248
composite z-score [6]: 0.216
composite z-score [7]: 0.386
composite z-score [8]: 0.527
composite z-score [9]: 0.586
composite z-score [10]: 0.62
composite z-score [11]: -0.0602
z-score [12]: -0.364
composite z-score [13]: 0.791
composite z-score [14]: -0.818
composite z-score [15]: -0.679
composite z-score [16]: -0.0981
composite z-score [17]: -0.13
composite z-score [18]: 0.0229
composite z-score [19]: 0.128
composite z-score [20]: 0.642

CCCNC(=O)OC[C@H]1O[C@H](CCON=C(C)CCN2CCc3nc(CC)c(CC)cc3C2)C=C[C@@H]1Oc1ccc(OC)cc1
composite z-score [1]: 0.865
composite z-score [2]: -0.231
composite z-score [3]: -0.163
z-score [4]: -1.02 (inactive)
composite z-score [5]: -0.423
composite z-score [6]: -0.687
composite z-score [7]: 0.159
composite z-score [8]: 0.125
composite z-score [9]: 0.192
composite z-score [10]: 0.886
composite z-score [11]: -0.263
z-score [12]: -3.27
composite z-score [13]: 0.223
composite z-score [14]: -0.254
composite z-score [15]: -0.875
composite z-score [16]: -0.034
composite z-score [17]: -0.154
composite z-score [18]: -0.4
composite z-score [19]: 0.345
composite z-score [20]: 0.381

CC(C)=NO[C@H](C)c1cn([C@H](CO)Cc2ccccc2)nn1
composite z-score [1]: 0.618
composite z-score [2]: -0.309
composite z-score [3]: -0.113
z-score [4]: 1 (inactive)
composite z-score [5]: 0.443
composite z-score [6]: -0.122
composite z-score [7]: 0.17
composite z-score [8]: -0.275
composite z-score [9]: 0.291
composite z-score [10]: 0.576
composite z-score [11]: 0.216
z-score [12]: -0.463
composite z-score [13]: 0.13
composite z-score [14]: 0.0595
composite z-score [15]: -0.0004
composite z-score [16]: 0.0438
composite z-score [17]: 0.0121
composite z-score [18]: 0.145
composite z-score [19]: -0.197
composite z-score [20]: -0.0691

COc1cccc([C@@H]2Oc3ccc(OC)cc3C(=O)[C@H]2O)c1
composite z-score [1]: -0.117
composite z-score [2]: -0.172
composite z-score [3]: -0.705
z-score [4]: -2.47 (inactive)
composite z-score [5]: 0.606
composite z-score [6]: 0.184
composite z-score [7]: 0.469
composite z-score [8]: 0.525
composite z-score [9]: 0.527
composite z-score [10]: 0.0204
composite z-score [11]: 0.0299
z-score [12]: 2.25
composite z-score [13]: 0.386
composite z-score [14]: 0.111
composite z-score [15]: -0.397
composite z-score [16]: -0.157
composite z-score [17]: -0.0211
composite z-score [18]: -0.519
composite z-score [19]: -0.0655
composite z-score [20]: 1.11

COC(=O)[C@@H]1CC[C@H](C)[C@@H](c2ccc(C)cc2)N1C(=O)c1ccc(C=NOC[C@@H](C)[C@H](OCc2ccccc2)C(C)C)cc1
composite z-score [1]: 0.854
composite z-score [2]: 0.0975
composite z-score [3]: -0.233
z-score [4]: -1.12 (inactive)
composite z-score [5]: 0.532
composite z-score [6]: 1.16
composite z-score [7]: 0.814
composite z-score [8]: 0.804
composite z-score [9]: 0.414
composite z-score [10]: -0.182
composite z-score [11]: 1.09
z-score [12]: -0.989
composite z-score [13]: 0.583
composite z-score [14]: -0.0027
composite z-score [15]: -0.607
composite z-score [16]: -0.0276
composite z-score [17]: -0.0553
composite z-score [18]: -0.302
composite z-score [19]: 1.27
composite z-score [20]: 1.25

CCOC(=O)[C@H](CC(C)C)NC(=O)CCC1CC(OC(=O)NCCc2ccc(F)cc2)CC2(CCCC(COC(=O)NCC3CCCCC3)O2)O1 (stereo not given in full)
composite z-score [1]: 0.0149
composite z-score [2]: -0.227
composite z-score [3]: -0.283
z-score [4]: -0.152 (inactive)
composite z-score [5]: 0.953
composite z-score [6]: 0.293
composite z-score [7]: 0.432
composite z-score [8]: 0.8
composite z-score [9]: 0.479
composite z-score [10]: -0.174
composite z-score [11]: 0.723
z-score [12]: -1.11
composite z-score [13]: 0.351
composite z-score [14]: 0.255
composite z-score [15]: -0.622
composite z-score [16]: -0.19
composite z-score [17]: -0.0362
composite z-score [18]: -0.45
composite z-score [19]: 0.627
composite z-score [20]: 0.596

CCOC(=O)[C@H](Cc1ccccc1)NC(=O)CCC1CC(OC(=O)NCc2cccc3ccccc23)CC2(CCCC(COC(=O)NCCC(C)C)O2)O1 (stereo not given in full)
composite z-score [1]: 0.12
composite z-score [2]: -0.295
composite z-score [3]: -0.206
z-score [4]: -1.74 (inactive)
composite z-score [5]: 0.143
composite z-score [6]: -0.448
composite z-score [7]: -0.135
composite z-score [8]: 0.133
composite z-score [9]: -0.096
composite z-score [10]: 0.388
composite z-score [11]: -2.01
z-score [12]: -0.134
composite z-score [13]: 0.215
composite z-score [14]: 0.56
composite z-score [15]: -0.29
composite z-score [16]: -0.13
composite z-score [17]: 0.0141
composite z-score [18]: -0.372
composite z-score [19]: -0.0831
composite z-score [20]: 1.09

CCOC(=O)[C@H](Cc1ccccc1)NC(=O)CCC1CC(OC(=O)NCc2cccc3ccccc23)CC2(CCCC(COC(=O)NCC(c3ccccc3)c3ccccc3)O2)O1 (stereo not given in full)
composite z-score [1]: 0.812
composite z-score [2]: 0.127
composite z-score [3]: -0.464
z-score [4]: -1.21 (inactive)
composite z-score [5]: 0.684
composite z-score [6]: 0.588
composite z-score [7]: 0.356
composite z-score [8]: 0.501
composite z-score [9]: 0.37
composite z-score [10]: 0.0413
composite z-score [11]: 0.313
z-score [12]: -1.46
composite z-score [13]: 0.567
composite z-score [14]: -0.328
composite z-score [15]: -0.43
composite z-score [16]: -0.096
composite z-score [17]: -0.2
composite z-score [18]: -0.187
composite z-score [19]: 0.18
composite z-score [20]: -0.0602
